# Rows were chosen to be rich in hits. Some 5.4% of all compounds tested hit in one or more screens of this group.
# LASV entry inh: qHTS for Inhibitors of binding or entry into cells for Lassa Virus; Lassa virus pseudotype entry inhibition, cell reporter; Potency, µM (series often up to 37.9 µM), for the others: top-dose activity change, negative = inhibition, hits mostly inhibitors; 300,000 compounds, 1.2% hits; AID 540256, 2011; calls by dose curve; tested in HEK293 cells; further: nearly all actives have a fitted effect of over 50% in size
# VACV Venus inh: qHTS for Stage-Specific Inhibitors of Vaccinia Orthopoxvirus: Venus Reporter Primary qHTS | 330,000 compounds, 0.46% hits | AID 720580, 2013 | Vaccinia virus Venus reporter expression, fluorescence | Potency, µM (series often up to 36.5 µM), for the others: at the highest dose activity change, negative = inhibition, usual class: inhibitors; calls by dose curve; tested in A549 cells; further: nearly all actives have a fitted effect of over 30% in size
# VACV mCherry inh: qHTS for Stage-Specific Inhibitors of Vaccinia Orthopoxvirus: mCherry Reporter Primary qHTS. AID 720579, 2013. 310,000 compounds, 0.63% hits. Potency, µM (highest dose often 36.5 µM), for the others: at the highest dose activity change, negative = inhibition, most hits filed as inhibitors. Vaccinia virus mCherry reporter infection, fluorescence; calls by dose curve; tested in A549 cells; further: nearly all actives have a fitted effect of over 35% in size
# Marburg entry inh: qHTS for inhibitors of binding or entry into cells for Marburg Virus | 300,000 compounds, 1.8% hits | Potency, µM (top dose mostly 37.8 µM), without a hit: at the top dose activity change, negative = inhibition, hits mostly inhibitors | AID 540276, 2011 | Marburg virus pseudotyped entry inhibition, cell reporter; calls by dose curve; tested in HEK293 cells
# FMDV antiviral: High Throughput Screening for Foot and Mouth Disease Virus Antivirals. FMDV antiviral cell-based qHTS. Potency, µM (titrated, usually from 57.9 µM), for the others: at the highest dose activity change, negative = inhibition, hits mostly inhibitors. 410,000 compounds, 1.2% hits; calls by dose curve; tested in HEK293T cells; further: read-out not given here; nearly all actives have a fitted effect of over 45% in size
# Sm TGR block: qHTS Assay for the Inhibitors of Schistosoma Mansoni Peroxiredoxins; Schistosoma mansoni thioredoxin glutathione reductase (TGR), Q962Y6; purified TGR, DTNB reduction, TNB absorbance 405 nm; Potency, µM (top dose mostly 114 µM), for inactives: at the top dose activity change, negative = inhibition, hits mostly inhibitors; 360,000 compounds, 3% hits; AID 485364, 2010; active means well fitted inhibition curve with a large enough effect; inconclusive means small, poorly fitted or top-dose-only effect; inactive means no such curve, though single readings can be large or run the other way; further: nearly all actives have a fitted effect of over 60% in size
#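 TGR 20 nM + NADPH 100 uM (dispensed conc.), cpd preinc 15 min RT; start with NADPH (500 uM addition) then DTNB (15 mM addition). Kinetic TNB absorbance, 405 nm filter. Four-parameter Hill fit across titration.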
# An asterisk follows results filed as active; i = inactive; ? = inconclusive; nt = not tested or not shown; [ ] = dose if it differs, or a comment. On the % scale 0 is the no-effect control and ±100 the full control effect; potency means the concentration at half of the fitted maximal effect.
SMILES,LASV entry inh,VACV Venus inh,VACV mCherry inh,Marburg entry inh,FMDV antiviral,Sm TGR block
Cc1c(CC(=O)NCCc2ccccc2)c(=O)oc2c(C)c3occ(C(C)(C)C)c3cc12,6%[46.1 µM],-3%,-18%,9%[46.1 µM],-16%,-10%
Cc1ccc(C(=O)CSc2nnc(-c3ccco3)o2)o1,?,10µM*,?,-1%,64%,-11%
O=C(Cc1ccc(Cl)cc1)c1c[nH]c(C(=O)NCc2cccnc2)c1,nt,-12%,-12%,nt,7.9µM*,20%
Cn1c(SCC(=O)N/N=C/c2ccc([N+](=O)[O-])s2)nnc1-c1ccc(Cl)cc1,?,-7%,-2%,12µM*,?,?
COc1cc(/C=N/Nc2ccc(S(N)(=O)=O)cc2)cc(OC)c1OC,?,-24%,?,?,28µM*,-11%
CNCCc1ccc(O)c(O)c1,?,-8%,-1%,?,-20%,nt
CCOc1ccc(OCc2cccc(C(=O)N3CCCC3)c2)cc1,?,-2%,i,?,nt,14%
CC1(C)Cc2c(ccc3ccccc23)/C(=C/C#N)N1,16%,-10%,-24%,?,nt,45µM*
Cc1cc(F)ccc1S(=O)(=O)Nc1ccccc1C(=O)NC1CCN(Cc2ccccc2)CC1,?,10µM*,?,?,1%,2%
Cc1cnc(NC(=O)COc2ccccc2Cl)s1,1.8µM*,nt,nt,2.3µM*,10µM*,-25%
Cc1cc(C(=O)N/N=C/c2cc(Br)c(Br)o2)n[nH]1,11%[46.1 µM],14%,-11%,?,4%,10µM*
CC(C)(C)c1ccc(C(=O)Nc2ccc(NC(=O)c3ccc(Cl)c(Cl)c3)cc2)cc1,17%[46.1 µM],2%,-5%,nt,-4%,2%
CCOC(=O)c1c(NC(=O)CSc2nc3cccnc3n2C)sc(C(C)=O)c1C,-10%,-4%,-10%,10µM*,28µM*,3%
Cc1nc(NC(=O)c2ccco2)sc1-c1csc(Nc2ccc(Cl)cc2)n1,nt,?,7.9µM*,nt,0%,5%
CCOC(=O)CNC(=O)C1CCCCC1,nt,-13%,-15%,nt,nt,nt
O=C(NC(=S)Nc1ccc(N2CCCCC2)cc1)c1cccs1,?,nt,nt,?,11%,40µM*
Fc1cccc(-n2cc(-c3ccccc3)c3c(=S)nc[nH]c32)c1,nt,nt,nt,nt,0%,0%
COc1ccc(CN2CC[C@H]3C=CCc4cccc(c43)C2)cc1,nt,-3%,-9%,nt,-13%,28µM*
CCc1ccc(CN(C(=O)Nc2cccc(Cl)c2)c2ccccn2)cc1,-1%[46.1 µM],-10%,-13%,18%[46.1 µM],36%,0%
CN(c1ccc(OCC(=O)OCC(=O)Nc2ccc(F)cc2)cc1)S(=O)(=O)c1ccc(Cl)cc1,21%,-5%,-14%,15%,2%,1%
C=CC[C@@]1(C(=O)OC)C=C[C@@H](C)[C@H](c2ccccc2Br)N1C(=O)C(F)(F)F,2%[14.3 µM],nt,nt,-11%[14.2 µM],nt,nt
Cc1ccc(C2CC(c3ccc(NS(C)(=O)=O)cc3)=NN2C(=O)c2ccco2)cc1 (configuration not stated),?,-22%,-5%,-20%,-11%,-15%
O=c1cc(-c2cccc(F)c2)oc2ccccc12,4%[46.1 µM],-2%,1%,14%[46.1 µM],21%,nt
CCCN(CCC)c1nn2c(=O)c(C(=O)NCc3cccc(OC)c3)cnc2s1,23%[46.1 µM],-16%,i,nt,-17%,-13%
COc1ccc(C(=O)[C@H]2[C@H]3C(=O)N(c4ccc(OC(C)=O)cc4)C(=O)[C@H]3C3C=CC=NN32)cc1 (some centres not stated),?,6%,-29%,0%[14.2 µM],?,?
SMILES,LASV entry inh,VACV Venus inh,VACV mCherry inh,Marburg entry inh,FMDV antiviral,Sm TGR block
CCc1cc2c(nc1CC)CCN(CCC(C)=NOC[C@@H](O)[C@H]1O[C@@H]3OC(C)(C)O[C@H]3[C@@H]1O)C2,nt,nt,nt,-6%[14.2 µM],nt,nt
Cc1ccc(C=C2C(=O)c3ccccc3C2=O)o1,13%,-5%,i,19%,-12%,-28%
O=C(Oc1ccc(/C=N/Nc2ccccc2)cc1)c1ccccc1,-9%,-17%,i,34%,15%,-16%
CCOc1ccc(NC(=O)CC2C(=O)N(c3ccc(OC)cc3)C(=O)N2C2CCCCC2)cc1 (configuration not stated),?,-6%,-5%,-3%[46.1 µM],-18%,9%
Cc1cc(-c2ccc(C)c(S(=O)(=O)Nc3cccc(C#N)c3)c2)on1,-5%[46.1 µM],-19%,i,nt,25%,6%
Cc1ccc2nc(-c3c[nH]c4ccccc34)c(Nc3ccccc3)n2c1,6%[46.1 µM],-12%,-10%,?,21%,-1%
COc1ccc(-c2cn(-c3cccc(C)c3)c(=O)[nH]2)cc1OC,nt,-6%,-8%,nt,-22%,13µM*
O=C(Nc1c2c(nn1-c1ccc(Cl)cc1)CS(=O)(=O)C2)c1ccc(Br)cc1,?,-21%,i,nt,?,4%
Cc1ccc(CN(C(=O)c2ccccc2C)C2CCS(=O)(=O)C2)o1 (configuration not stated),-1%,-6%,-8%,8%,0%,-31%
Clc1ccc(/C=C/c2ccnc3ccccc23)c(Cl)c1,nt,?,-14%,nt,nt,nt
Cc1ccc2sc(N(CCCN(C)C)C(=O)c3ccc(S(=O)(=O)N(C)C)cc3)nc2c1C,nt,nt,nt,nt,-20%,12%
Cc1ccc(SC[C@H](c2ccccc2)N2CCN(CC(C)C)CCC2=O)cc1,nt,-11%,-6%,nt,6%,32µM*
O=C(CC1N=C2c3ccccc3N=C(SCc3cccc(Cl)c3)N2C1=O)NCCc1ccccc1 (configuration not stated),?,?,?,nt,-9%,1%
O=C(NCCc1ccccc1)C1CCC(=O)N(Cc2cccc(C(F)(F)F)c2)C1 (configuration not stated),-10%,-14%,-4%,-22%,-5%,89µM*
